This is an account of results in the supplement of paper PMC7156485.

Structures are written as SMILES. Values without a mark were called inactive.
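Also: TDF is a line of transformed human dermal fibroblasts of mesenchymal origin.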

This experiment deals with HCC1569. Description: H1.0 immunofluorescence intensity relative to DMSO (% of DMSO); higher = stronger H1.0 induction, active = 140 or more. The settings on record: concentration: 10 µM; 24 h. The essentials:
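H1.0 nuclear intensity or cell number is expressed as percent of the plate control, with the median of replicates taken. HCC1569 and TDF cells were treated with compounds at 10 µM for 24 h at 37 °C, in triplicate, then fixed and immunostained for H1.0 with DAPI as a nuclear stain. HCC1569 values were smoothed to correct for positional effects.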
With `CC(C)=CCCC(C)=CCOc1ccc2ccc(=O)oc2c1` [Auraptene], the H1.0 immunofluorescence intensity is 97.1.
On to `CN(C)CCOc1ccc(-c2nc(=c3ccc4c(c3)CCC=4N=O)c(=C3C=CNC=C3)[nH]2)cc1`, for which the H1.0 immunofluorescence intensity is 132.
With `CC1=C(C(=O)O)N2C(=O)C(NC(=O)C(N)C3=CCC=CC3)C2SC1` (stereo not given) [Cephadrine] the figure was 88; with `CCC=CCC=CCC=CCCCCCCCCCCCC(=O)O` [Docosatrienoic acid], 102.
The result for `CCCCCC(=O)C=CC1C(O)CC(O)C1CC=CCCCC(=O)O` (stereo not given) [15-keto-prostaglandin F2a] reads 103; that for `O=c1c(O)c(-c2ccccc2)oc2cc(O)cc(O)c12` [Galangine], 100.
The result for `CN(C)c1nc(N)c(C(=O)N=C(N)N)nc1Cl.Cl` [5-(N,N-Dimethyl)amiloride hydrochloride] reads 103.
In the case of `N[C@@H](Cc1ccc(O)c(O)c1)C(=O)O` [L-3,4-Dihydroxyphenylalanine], the H1.0 immunofluorescence intensity was 90.
`CC(C=CC1=C(C)CCCC1(C)C)=CC=CC(C)=CC(=O)O` [13-cis-retinoic acid]: the H1.0 immunofluorescence intensity was 123.
With `CCCCCCCCCCCCCCCC(=O)OCC(O)C1OC(=O)C(O)=C1O` (stereo not given) [Ascorbyl palmitate] the figure was 102; with `NC(=O)CC[C@H](N)C(=O)O` [L-Glutamine], 105; with `CC1(C)CCC(NC(=O)C(N)CCC(=O)O)CC1` (stereo not given), 91.7.
The result for `C[N+](C)(C)CCOC(=O)CCC(=O)OCC[N+](C)(C)C.O.O.[Cl-].[Cl-]` reads 102; that for `C[N+](C)(C)CCCCCC[N+](C)(C)C.[Br-].[Br-]` [Hexamethonium bromide], 102; that for `CCCCOC(=O)NS(=O)(=O)c1sc(CC(C)C)cc1-c1ccc(Cn2c(CC)nc3c(C)cc(C)nc32)cc1`, 100.
With `CC(=O)SCC[N+](C)(C)C.[Cl-]` [Acetylthiocholine chloride], the H1.0 immunofluorescence intensity was 92.5.
For the compound `O=C1Nc2ccc(Cl)cc2C1=Cc1cc(Cl)c(O)c(Cl)c1` [PKR Inhibitor, Negative Control], the H1.0 immunofluorescence intensity is 128.
With `C#CC1(O)CCC2C3CCC4=CC(=O)CCC4C3CCC21C` (stereo not given) [Norethindrone] the figure was 109.
The result for `O=NN(CCCl)C(=O)NC1CCCCC1` [Lomustine] reads 99.7.
With `CCCCCC(O)C=CC1C=CC(=O)C1CC=CCCCC(=O)O` (stereo not given) [Prostaglandin A2] the figure was 104; with `COc1cc2c(cc1OC)-c1cc(=Nc3c(C)cc(C)cc3C)n(C)c(=O)n1CC2.Cl` [Trequinsin.HCl], 118.
Consider `Cn1c(=O)c2[nH]c(C3CCCC3)nc2n(C)c1=O` [8-Cyclopentyl-1,3-dimethylxanthine], for which the H1.0 immunofluorescence intensity is 102.
With `N[C@@H](CC(=O)O)C(=O)O` [L-Aspartic acid] the figure was 93.2; with `Nc1ncnc2c1C(=O)N(c1ccc(C3CCC(CC(=O)O)CC3)cc1)CCO2` (stereo not given), 98.5; with `Cc1c(C(=O)O)c(O)cc2c1C(=O)c1c(O)c(C3OC(CO)C(O)C(O)C3O)c(O)c(O)c1C2=O` (stereo not given) [Carminic acid], 99.8.
With `CC(C)C(CO)Nc1nc(Nc2cc(N)cc(Cl)c2)c2ncn(C(C)C)c2n1` (stereo not given) [Aminopurvalanol A], the H1.0 immunofluorescence intensity is 145 (active).
The result for `Cl.NCc1c[nH]c(=S)n1[C@H]1CCc2c(F)cc(F)cc2C1` reads 111; that for `CC(C(=O)O)c1ccc(-c2ccccc2)c(F)c1` (stereo not given) [Flurbiprofen], 101.
The result for `C[C@]12CCC(=O)C=C1CC[C@@H]1[C@@H]2[C@@H](O)C[C@@]2(C)[C@H]1CC[C@]2(O)C(=O)COC(=O)CCC(=O)[O-].[Na+]` reads 103; that for `Cc1ccc(-c2cc(C(F)(F)F)nn2-c2ccc(S(N)(=O)=O)cc2)cc1` [Celecoxib], 106.
For `CN(C)NN=C1N=CN=C1C(N)=O` [Dacarbazine], the H1.0 immunofluorescence intensity is 101.
With `O=C(Nc1c(Cl)cncc1Cl)c1ccc(OC(F)F)c(OCC2CC2)c1` the figure was 101; with `O=S(=O)(O)C1CCNCC1` [Piperidine-4-sulphonic acid], 122.
The result for `CC(CSC(=O)c1ccccc1)C(=O)N1CC(Sc2ccccc2)CC1C(=O)[O-].CC(CSC(=O)c1ccccc1)C(=O)N1CC(Sc2ccccc2)CC1C(=O)[O-].[Ca+2]` (stereo not given) reads 95.4; that for `Nc1ccc(C(=O)Nc2cccc(-c3nc(N4CCOCC4)c4oc5ncccc5c4n3)c2)cn1` [PIKfyve Inhibitor], 151 (active); that for `CC(C)=CCC(OC(=O)C=C(C)C)C1=CC(=O)c2c(O)ccc(O)c2C1=O` (stereo not drawn) [Shikonin beta,beta-dimethylacrylate], 114.
As for `CCCCCC(O)C=CC=O` (racemic), the H1.0 immunofluorescence intensity was 106.
Turning to `O=C1CCCC(=O)C1C(=O)c1ccc(C(F)(F)F)cc1[N+](=O)[O-]` [2-[2-nitro-4-(trifluoromethyl)benzoyl]-1,3-cyclohexanedione], the H1.0 immunofluorescence intensity is 101.
Consider `CS(=O)(=O)O.Cc1ccc(NC(=O)c2ccc(CN3CCN(C)CC3)cc2)cc1Nc1nccc(-c2cccnc2)n1` [Imatinib], for which the H1.0 immunofluorescence intensity was 127.
The result for `CCC(C)(C)c1ccc(CC(C)CN2CC(C)OC(C)C2)cc1` (stereo not given) [Amorolfine] reads 110.
